Data as given in the supplement of paper PMC9694430.
Structures can show the parent of a compound that is named as a salt.

test system: T1, LOC_OS06G22820-cb001; assay: thermal shift delta Tm vs DMSO control; higher = stronger stabilization (binding); settings: 12.5 µM; protein concentration 2 µM
T1 sequence (whole entry): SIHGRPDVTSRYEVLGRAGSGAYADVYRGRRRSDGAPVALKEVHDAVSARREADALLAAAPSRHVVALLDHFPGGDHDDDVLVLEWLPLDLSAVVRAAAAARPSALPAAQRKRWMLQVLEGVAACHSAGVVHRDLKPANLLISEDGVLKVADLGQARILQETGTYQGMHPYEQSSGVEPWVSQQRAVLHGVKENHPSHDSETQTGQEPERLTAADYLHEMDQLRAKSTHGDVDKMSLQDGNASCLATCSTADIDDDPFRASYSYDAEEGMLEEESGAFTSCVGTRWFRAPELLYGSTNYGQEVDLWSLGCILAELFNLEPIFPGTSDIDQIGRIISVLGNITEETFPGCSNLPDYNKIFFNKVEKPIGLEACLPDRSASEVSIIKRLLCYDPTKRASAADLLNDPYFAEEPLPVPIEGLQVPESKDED
Procedure, shortened: (§1)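 Thermal shift values come from differential scanning fluorimetry on purified rice kinase domains made in E. coli, with melting temperatures obtained from Boltzmann fits. Samples of 19.5 μl held 2 μM kinase, 100 mM potassium phosphate pH 7.5, 150 mM NaCl, 10% glycerol, 5 × SYPRO Orange and compound in DMSO, and were heated from 25°C to 95°C at 0.05°C/s. Each shift is a triplicate mean relative to the DMSO-only protein sample.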
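Further: purified Escherichia coli-expressed rice kinase domain construct.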

Compound | thermal shift delta Tm [°C]
Cc1cc(NC(=O)c2cccc(NC(=O)/C=C/CN(C)C)c2)ccc1Nc1nccc(-c2cccnc2)n1 | 1.05
Nc1nccc(Oc2ccc(NC(=O)c3c[nH]cc(-c4ccc(F)cc4)c3=O)cc2F)c1Cl | 0.86
COc1ccc(/C=C/C(=O)C2(C(=O)/C=C/c3ccc(OC)c(OC)c3)CCCCC2)cc1OC | 0.49
CC(C)CC(=O)Nc1n[nH]c2c1CN(C(=O)C1CCN(C)CC1)C2(C)C | 3.38

test system: LOC_OS07G06570-cb004; assay: as above; settings: 12.5 µM; protein concentration 2 µM
Procedure, shortened: as §1

Compound | thermal shift delta Tm [°C]
CCn1c(=O)c(-c2ccc(-c3cncs3)cc2Cl)cc2cnc(Nc3ccc(N4CCN(C)CC4)cc3)nc21 | 0.84
CNC(=O)c1cccc(-c2ccc3c(N4CCOC[C@@H]4C)nc(N4CCOC[C@@H]4C)nc3n2)c1 [Vistusertib (AZD2014)] | 0.64
CC(C)S(=O)(=O)c1ccc2nccc(Nc3ccc4scnc4c3)c2c1 | 1.62
Cn1cc(-c2ccc3ncc(Cc4ccc5ncccc5c4)n3n2)cn1 | 0.78
N#Cc1ccc2ncnc(NCCc3ccccc3)c2c1 [Senexin A] | 1.46
O=C1NC(=O)/C(=C/c2ccc3nccc(-c4ccncc4)c3c2)S1 | 1.03
Cn1cnc2c(F)c(Nc3ccc(Br)cc3F)c(C(=O)NOCCO)cc21 | 1.32
Cc1cc(Nc2ncc(Cl)c(Nc3ccccc3S(=O)(=O)C(C)C)n2)c(OC(C)C)cc1C1CCNCC1 [Ceritinib (LDK378)] | 1.5
Cc1nc2ccc(-n3ncc(C(=O)c4cc5ccccc5[nH]4)c3N)cc2[nH]1 | -0.34
C=C[C@@](C)(/C=C/c1ccc(O)cc1)CCC=C(C)C [Bakuchiol] | 0.83
C=CC(=O)Nc1cccc(Nc2nc(Nc3ccc(N4CCN(C(C)=O)CC4)cc3OC)ncc2C(F)(F)F)c1 [Rociletinib (CO-1686, AVL-301)] | 1.54
CCCS(=O)(=O)Nc1ccc(F)c(C(=O)c2c[nH]c3ncc(-c4ccc(Cl)cc4)cc23)c1F [Vemurafenib (PLX4032, RG7204)] | 2.33
COc1cc(OC)c(C=C2C(=O)Nc3ccccc32)c(OC)c1 | 1.13
CCN(CC)CCCC(C)Nc1nc(C)cc(Nc2ccc3nc(C)cc(N)c3c2)n1 (configuration not stated) | 1.53
CN1CC(O)C2=C/C(=N/NC(N)=O)C(=O)C=C21 (configuration not stated) [Carbazochrome] | 0.68
Cc1cc(Nc2cc(N3CCN(C)CC3)nc(/C=C/c3ccccc3)n2)n[nH]1 | 1.23
Cc1ccc(NC(=O)Nc2cc(C(F)(F)F)ccc2F)cc1Nc1ccc2c(c1)NC(=O)/C2=C\c1ccc[nH]1 | -0.24
CO[C@H]1C[C@@H]2CC[C@@H](C)[C@@](O)(O2)C(=O)C(=O)N2CCCC[C@H]2C(=O)O[C@H]([C@H](C)C[C@@H]2CC[C@@H](O)[C@H](OC)C2)CC(=O)[C@H](C)/C=C(\C)[C@@H](O)[C@@H](OC)C(=O)[C@H](C)C[C@H](C)/C=C/C=C/C=C/1C [Rapamycin (Sirolimus)] | 1.23
C[S+]([O-])c1ccc(-c2nc(-c3ccc(F)cc3)c(-c3ccncc3)[nH]2)cc1 (configuration not stated) | 1.21

Compound | thermal shift delta Tm [°C]
CO[C@H]1CC[C@H](N2C(=O)CNc3ncc(-c4ccc(C(C)(C)O)nc4)nc32)CC1 | 0.79
O=C(Nc1ccccc1C(=O)NC1CCCCNC1=O)c1cc2ccccc2s1 (configuration not stated) | 1.21
CCN1CCN(Cc2ccc(-c3cc4c(N[C@H](C)c5ccccc5)ncnc4[nH]3)cc2)CC1 | 1.03
Cc1cnc(NC(=O)Nc2cc(Br)c(C)cc2OC[C@@H]2CNCCO2)cn1 | 0.46
Cc1ccc(NC(=O)c2ccc(CN3CCN(C)CC3)cc2)cc1Nc1nccc(-c2cccnc2)n1 [Imatinib Mesylate (STI571)] | 1.07
NC(=O)c1ccc(N(C(N)=O)c2c(F)cccc2F)nc1-c1ccc(F)cc1F | 1.05
Cc1nc(-c2cn3c(n2)-c2ccc(-c4cnn(C(C)(C)C(N)=O)c4)cc2OCC3)n(C(C)C)n1 [Taselisib (GDC 0032)] | 1.28
COc1cc(N2CCC(N(C)C)CC2)ccc1Nc1ncc(Cl)c(Nc2ccccc2P(C)(C)=O)n1 | 1.14
COc1cc2c(Nc3ccc(NC(=O)c4ccccc4)cc3)ncnc2cc1OCCCN1CCOCC1 | 0.77
CNC(=O)c1cc(Oc2ccc(NC(=O)Nc3cc(C(C)(C)C)nn3-c3ccc4ncccc4c3)c(F)c2)ccn1 [Rebastinib (DCC-2036)] | 0.44
CC(C)(CO)n1cc(C(=O)c2cncc(NC(=O)Cc3ccc(Cl)cn3)c2)c2cnc(N)nc21 | 1.47
CS(=O)(=O)N1CCN(Cc2cc3nc(-c4cccc5[nH]ncc45)nc(N4CCOCC4)c3s2)CC1 [Pictilisib (GDC-0941)] | 0.46
C[C@@H]1COC(Nc2ccc3ncnc(Nc4ccc(OCc5nccs5)c(Cl)c4)c3c2)=N1 [Varlitinib] | 0.43
COc1cc(Nc2ncc(F)c(Nc3ccc4c(n3)NC(=O)C(C)(C)O4)n2)cc(OC)c1OC | 0.43
CC(C)n1nc(-c2ccc3oc(N)nc3c2)c2c(N)ncnc21 | 1.22
Cc1cc(NC(=O)c2cccc(NC(=O)/C=C/CN(C)C)c2)ccc1Nc1nccc(-c2cccnc2)n1 | 1.56
Nc1nccc(Oc2ccc(NC(=O)c3c[nH]cc(-c4ccc(F)cc4)c3=O)cc2F)c1Cl | 0.57
COc1ccc(/C=C/C(=O)C2(C(=O)/C=C/c3ccc(OC)c(OC)c3)CCCCC2)cc1OC | 2.62
CC(C)CC(=O)Nc1n[nH]c2c1CN(C(=O)C1CCN(C)CC1)C2(C)C | 0.44
